Bioassay records deposited in PubChem BioAssay by The Scripps Research Institute Molecular Screening Center.
MITF inh: human MITF inhibition, primary screen; AlphaScreen MITF homodimerization, bead proximity signal; 0.91% of 650,000 active; O75030; inhibition, % at 2.6 µM; in the data active = inhibition above about 50%;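 note: 0% = vehicle wells with protein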
GPR151 activ: activators of human GPR151; Q8TDV0; PathHunter beta-arrestin GPR151 cells, luminescence; activation, % at 11.2 µM; 1% of 650,000 active; in the data active = activation above about 4.9%;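 note: 0% = median of compound wells and 100% = cells with positive control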
FBW7 act: human FBW7 E3 ligase activation, primary screen | Q969H0 | AlphaScreen FBW7–phospho-cyclin E peptide binding, activator screen | normalized activity (activation), % at 26.1 µM | 0.13% of 650,000 active | AID 1259310; in the data active = normalized activity above about 1.9%;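 note: purified mutant Fbw7 with reduced substrate affinity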
Target sequence (Q969H0 whole entry, looked up): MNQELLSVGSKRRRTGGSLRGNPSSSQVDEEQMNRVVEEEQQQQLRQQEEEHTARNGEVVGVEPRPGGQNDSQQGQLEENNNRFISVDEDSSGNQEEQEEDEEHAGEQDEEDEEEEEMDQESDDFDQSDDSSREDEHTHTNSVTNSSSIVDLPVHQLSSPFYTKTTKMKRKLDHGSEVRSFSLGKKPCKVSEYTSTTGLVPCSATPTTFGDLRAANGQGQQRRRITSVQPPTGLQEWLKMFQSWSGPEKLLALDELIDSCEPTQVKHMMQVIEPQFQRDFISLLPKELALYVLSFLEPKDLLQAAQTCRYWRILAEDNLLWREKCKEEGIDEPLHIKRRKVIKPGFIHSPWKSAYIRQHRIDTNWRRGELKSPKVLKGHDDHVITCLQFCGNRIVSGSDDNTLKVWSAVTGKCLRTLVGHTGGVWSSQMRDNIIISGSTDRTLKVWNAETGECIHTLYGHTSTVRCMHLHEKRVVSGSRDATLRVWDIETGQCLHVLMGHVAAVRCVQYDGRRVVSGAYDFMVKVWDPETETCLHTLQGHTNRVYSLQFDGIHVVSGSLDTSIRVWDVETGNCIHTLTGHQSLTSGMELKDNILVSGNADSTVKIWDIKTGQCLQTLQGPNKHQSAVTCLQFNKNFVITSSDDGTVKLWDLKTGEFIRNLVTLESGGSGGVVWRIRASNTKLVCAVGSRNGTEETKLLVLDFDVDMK
TEAD-YAP inh: TEAD-YAP interaction inhibition; HEK-TIYL cells, TEAD-Gal4/YAP UAS-luciferase luminescence; inhibition, % at 9.12 µM; 1.4% of 640,000 active; AID 1259422; in the data active = inhibition above about 32%;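 note: 0% = median of test compound wells and 100% = reference inhibitor wells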
* hit, by the source's call. An excerpt weighted towards active compounds, which were near 3.5% of everything screened.

SMILES | MITF inh | GPR151 activ | FBW7 act | TEAD-YAP inh
O=C(O)CSc1nc2ccccc2n1CC(=O)N1CCOCC1 | 17 | -1 | 0 | 12
Oc1c(C(Nc2nccs2)c2ccc(F)cc2)ccc2cccnc12 (configuration not stated) | 22 | -1 | -2 | 43*
COC(CN(C)c1ccc(-c2ccc(O)cc2)cn1)OC | 9 | 1 | 0 | 64*
Cc1ccc(N2C(=O)C(Cl)=C(Nc3cc(Cl)ccc3O)C2=O)cc1 | 13 | -2 | 0 | 41*
CCCC(=O)NC(c1ccccc1)c1cc([N+](=O)[O-])c2cccnc2c1O (configuration not stated) | 76* | 1 | -1 | 2
COc1cccc(Cn2c(=O)n(CCCCC(=O)NCc3ccco3)c(=O)c3ccccc32)c1 | 3 | -1 | 0 | 48*
O=[N+]([O-])c1ccccc1C1CC(c2ccccc2)=NN1 (configuration not stated) | -3 | 1 | 0 | 40*
CCOc1ccc2[nH]c(=O)c(CN(CCOC)C(=O)Nc3ccc(F)cc3)cc2c1 | 1 | 1 | 0 | 37*
O=[N+]([O-])c1ccc(/C=N/Nc2ccc(Cl)nn2)o1 | 19 | 0 | 0 | -5
CCOC(=O)c1cc2c(=O)n3ccccc3nc2n(C)c1=NC(=O)c1ccc([N+](=O)[O-])cc1 | 1 | -1 | 0 | 5
Clc1ccccc1N1CCN(Cc2ccc(Br)o2)CC1 | 40 | 0 | 1 | 3
COc1ccc(C2C(=O)N(C3CCCCC3)CC(=O)N2Cc2ccccc2)cc1 (configuration not stated) | -4 | 0 | 0 | -11
Cc1nc(C)c(-c2csc(Nc3cccc(O)c3)n2)s1 | 10 | -1 | 0 | 35*
CC(=O)O[C@H]1C[C@@H]2CC[C@@H]3[C@H](CCC4(C)[C@H]3C[C@H]([N+]3(C)CCCCC3)[C@@H]4OC(C)=O)C2(C)C[C@@H]1N1CCCCC1 (some centres not stated) | 10 | -2 | 1 | 8
O=C(CSc1cc(N2CCCC2)ncn1)c1ccccc1 | 18 | -9 | 0 | 76*
C=CCOc1ccc(C2/C(=C(\O)c3ccc(OCCC)cc3C)C(=O)C(=O)N2c2nc(C)c(C(=O)OCC)s2)cc1 (configuration not stated) | 13 | 1 | 0 | 0
CC(=O)NC(=S)Nc1ccc(Br)c(C)n1 | 9 | -3 | 0 | -40
CCn1c2ccccc2c2cc(NC(=O)C(=O)NCCCOC)ccc21 | 18 | -1 | 0 | 40*
Clc1ccc(-n2ncc3c(N4CCN(c5ccc(Cl)c(Cl)c5)CC4)ncnc32)cc1 | 10 | 0 | 0 | 9
CC(C)Nc1cc(NCCO)c2noc3c2c1C(=O)c1ccccc1-3 | 43 | -2 | 0 | 37*
N#Cc1ccccc1N=c1oc2ccccc2cc1C(N)=O | 16 | -1 | 0 | 4
COc1ccc2[nH]c(C)cc(=S)c2c1 | 7 | 1 | 0 | 42*
Cc1[nH]n(-c2ccccc2)c(=O)c1C=Nc1ccccc1 | -1 | 1 | 0 | 2
Nc1ncnc(N2CCc3ccccc32)c1[N+](=O)[O-] | -3 | 2 | 0 | 36*
COc1ccc(CN2C(=O)C3C(C(=O)Nc4cccc(C)c4)C4C=CC3(O4)C2C(=O)NC2CCCCC2C)cc1 (configuration not stated) | -5 | -2 | 0 | 1
SMILES | MITF inh | GPR151 activ | FBW7 act | TEAD-YAP inh
Cc1ccc(C(=O)N2CCN3C(=O)[C@H](CO)NC(=O)[C@H]3C2)cc1F | -7 | -1 | 0 | -3
O=C(/C=C/c1cccs1)NCC1CCC(c2nc3ccccc3[nH]2)CC1 (configuration not stated) | 3 | 1 | 0 | 5
OCCC1CCCCN1c1ccnc2c(-c3cccc(O)c3)cnn12 (configuration not stated) | 4 | -1 | 0 | 95*
O=C(CCCNc1ccccc1)N/N=C/c1ccccc1O | -5 | -1 | 0 | 6
C/C(=N\N=C1\SC(CC(=O)O)C(=O)N1c1ccccc1)c1ccco1 (configuration not stated) | 21 | -1 | 0 | 1
COc1ccccc1CNC(=O)COc1ccc(N2CCN(c3ccccn3)CC2)nn1 | 12 | 0 | 0 | 0
Oc1cccc(-c2cnn3c(NCc4cccs4)ccnc23)c1 | 3 | -2 | 0 | 99*
Cc1ccc(NS(=O)(=O)c2cc(C(=O)Nc3ccccc3)ccc2Br)cc1 | -6 | 1 | 0 | 39*
COc1ccc(OCc2nnc(SCc3nnc(-c4cccs4)o3)n2C)cc1 | 8 | 0 | 0 | 3
COc1ccc(-c2cc3nccc(C4CCCNC4)n3n2)cc1OC (configuration not stated) | 2 | 1 | 0 | 2
Cn1c(/C=N/Nc2nc3ccccc3[nH]2)nc2ccccc21 | -24 | -1 | 0 | 40*
CCOc1ccc2[nH]c(=O)c(CN(Cc3cccnc3)S(=O)(=O)c3ccccc3)cc2c1 | 3 | 0 | 0 | 41*
COc1ccc(S(=O)(=O)Oc2ccc(C=C3C(=O)NC(=O)NC3=O)cc2OC)cc1 | 7 | 0 | 0 | 53*
CCOC(=O)N1CC=C2C(C#N)=C(N)C(C#N)(C#N)C(C)C2C1 (configuration not stated) | 9 | 1 | 0 | 68*
O=C(CSc1n[nH]c(-c2ccccc2)n1)Nc1ccccc1Cl | 4 | -2 | 1 | -8
COc1cc(Nc2ccn3ncc(-c4ccccc4Cl)c3n2)cc(OC)c1OC | 9 | 0 | 2 | 36*
O=C(c1ccc2c(=O)n(Cc3ccc(Cl)cc3)c(=S)[nH]c2c1)N1CCC(N2CCCCC2)CC1 | 1 | 0 | 0 | -10
COc1cc(/C=N/NC(=O)Cc2csc(N3CCOCC3)n2)cc(OC)c1O | 0 | 0 | 0 | 4
O=c1ccc2cc(S(=O)(=O)NCc3cccnc3)ccc2[nH]1 | -5 | -1 | 0 | 14
CCCCCOc1ccc(N2C(=O)C3C4c5ccccc5C(C(=O)O)(c5ccccc54)C3C2=O)cc1 (configuration not stated) | 11 | 0 | 0 | 1
COc1cc([N+](=O)[O-])ccc1N/C=C/C(=O)c1ccccc1 | -5 | -5 | 0 | 71*
Oc1c(C(c2ccccn2)N2CCCCC2)ccc2cccnc12 (configuration not stated) | 99* | 0 | 0 | 39*
CC1(C)CC(=O)C=C(NNC(=O)c2ccccc2[N+](=O)[O-])C1 | 1 | 0 | 0 | 3
O=C(CN1CCN(c2cccc(Cl)c2)CC1)Nc1ccc(Br)cc1 | 7 | 0 | 0 | 3
COc1ccc(C2CC(=O)C3=C(C2)NC(C)=C(C(=O)OC2CCCC2)C3c2ccc(F)cc2)cc1OC (configuration not stated) | 1 | 0 | 0 | 37*
CCCC(=O)NC(c1ccc(Cl)cc1)c1ccc2cccnc2c1O (configuration not stated) | 25 | -1 | -1 | 88*
COc1ccc(CCNSc2ccccc2[N+](=O)[O-])cc1OC | -2 | 0 | 0 | 1
